Hits are enriched below; roughly 8% of the tested compounds scored in any of these assays.
Gal4-VP16 FLuc: inhibits Gal4-VP16 luciferase reporter, ROR gamma counter-screen; Drosophila S2 Gal4-VP16 UAS-luciferase, luminescence, 20 h; Potency, µM (series often up to 53.6 µM), for the others: at the top dose activity, negative = inhibition, most hits filed as inhibitors; 310,000 compounds, 3.5% hits;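 further: Gal4-VP16 expression switched on by copper sulfate through the metallothionein promoter; potency means the concentration at half of the fitted maximal effect; nearly all actives have a fitted effect of over 50% in size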
FBPA coupling cs: coupling enzyme interference in Giardia aldolase counter-screen. coupling enzyme system counterscreen, AmpLite Red fluorescence. 290,000 compounds, 0.67% hits. activity change, negative = inhibition, % at 58.2 µM, hits read low; in the data active means activity change below about -30%
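Counterscreen of the coupled detection system alone, without aldolase: glyceraldehyde-3-phosphate coupling enzymes plus AmpLite Red readout. Compounds at 57.5 uM final, 10 min RT preincubation, 20 min RT reaction, fluorescence 525/598 nm.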
ELG1 repair inh: ELG1-dependent DNA repair inhibition; AID 504467; Potency, µM (top dose mostly 46.1 µM), for the others: at the top dose activity change, negative = inhibition, most hits filed as inhibitors; 330,000 compounds, 2.3% hits; HEK293T ELG1-luciferase reporter, luminescence, 16 h; DNA damage induced by 5-fluorouridine; further: potency means the concentration at half of the fitted maximal effect; nearly all actives have a fitted effect of over 55% in size
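Quantitative HTS, concentration-response format. 2,000 cells/well co-treated with 5-fluorouridine and compound, 16 hr in 5% CO2 at 37 °C; ONE-Glo luminescence read after 30 min.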
TSHR antag: blocks TSH signaling through the human TSH receptor | TSHR-expressing cells, TSH-stimulated cAMP HTRF, 2 h; hits give low values | activity change, negative = inhibition, % at 11.5 µM | 330,000 compounds, 0.2% hits;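 active means activity change below a set negative limit, meaning inhibition stronger than a set level, cut at about -70% in these data; inconclusive means activity change between two set negative limits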
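Read-out is FRET at 665 nm (cryptate excitation 337 nm) from a cryptate-tagged anti-cAMP antibody, competed by cell cAMP against cAMP-d2. Compounds are tested on freshly harvested TSHR cells challenged with 4nM TSH (EC80) for 2 hours at 37 deg C.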
RORgamma inh: inhibitors of mouse ROR gamma transcriptional activity; P51450; Drosophila S2 Gal4-RORgamma UAS-luciferase reporter, 20 h; Potency, µM (highest dose often 53.6 µM), for inactives: at the top dose activity change, negative = inhibition, usual class: inhibitors; 310,000 compounds, 5.4% hits; AID 2551; further: potency means the concentration at half of the fitted maximal effect; nearly all actives have a fitted effect of over 60% in size
Target sequence (P51450 whole entry, looked up, the tested form may be a part): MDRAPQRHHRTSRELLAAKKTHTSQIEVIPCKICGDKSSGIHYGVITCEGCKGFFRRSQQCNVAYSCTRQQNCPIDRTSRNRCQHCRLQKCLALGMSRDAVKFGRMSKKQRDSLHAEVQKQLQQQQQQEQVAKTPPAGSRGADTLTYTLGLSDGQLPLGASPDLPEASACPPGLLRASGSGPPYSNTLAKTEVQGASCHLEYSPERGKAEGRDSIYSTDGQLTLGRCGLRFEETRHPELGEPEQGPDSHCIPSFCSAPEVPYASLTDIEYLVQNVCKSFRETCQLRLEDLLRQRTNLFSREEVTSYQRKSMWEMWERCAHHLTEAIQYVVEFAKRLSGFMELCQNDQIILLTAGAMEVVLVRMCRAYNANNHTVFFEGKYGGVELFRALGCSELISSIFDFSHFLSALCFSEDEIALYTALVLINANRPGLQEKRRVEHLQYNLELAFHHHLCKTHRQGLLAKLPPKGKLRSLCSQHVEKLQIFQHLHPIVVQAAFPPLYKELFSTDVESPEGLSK
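Stable Schneider cell line, Gal4 DNA-binding domain fused to ROR gamma, UAS-luciferase. Cmpd 1 hr RT → CuSO4 700 uM final → 20 hr RT → luciferase reagent 10 min → luminescence.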
Starred values were filed as active, the others as inactive; ? = inconclusive; · = not tested or not shown; [ ] = remark or other dose. Unless noted, the call rests on the fitted dose curve; in most records, active means well fitted curve in the direction sought with a large enough effect; inconclusive means small, poorly fitted or top-dose-only effect, or another doubt; inactive means no such curve, though single readings can be large; an effect the other way counts as inactive or inconclusive. On the % scale 0 is the no-effect control and ±100 the full control effect.

SMILES | Gal4-VP16 FLuc | FBPA coupling cs | ELG1 repair inh | TSHR antag | RORgamma inh
CCOc1ccc(/C=C/C2=CC(C)(C)NC(=S)N2)cc1 | 2.2µM* | 0 | ? | -5 | 0.71µM*
CCCCn1c(=S)[nH]c2cc(S(=O)(=O)N3CCOCC3)ccc21 | · | · | 0% | · | ·
CN(C)C=Nc1c(I)cc(I)c(CCC(=O)O)c1I | -6% | · | · | · | 17%
Cc1cccc(NC(=S)N2CCC(c3nc4ccccc4o3)CC2)c1C | ? | 3 | 13% | 14 | 10µM*
COCc1[nH]nc2c1C(c1cc(OC)c(O)c(OC)c1)C(C#N)=C(N)O2 (stereo unspecified) | -14% | -10 | 18µM* | 6 | -6%
O=C(CN1C(=O)C2CCCCC2C1=O)Nc1nccs1 (stereo unspecified) | -12% | -1 | -13% | 27 | 8%
Cc1cc(NC(=O)c2ccc(F)c(S(=O)(=O)N3CCCCC3)c2)no1 | · | 0 | ? | 36 | ·
Cc1ccccc1OCCn1cc(C(=O)C(=O)N2CCOCC2)c2ccccc21 | -23% | -1 | -25% | -11 | 31%
c1cnc(N2CCN(c3nc4ccccc4n4cnnc34)CC2)nc1 | -15% | 0 | -10% | 14 | 20%
Cc1ccccc1NS(=O)(=O)c1ccc(C(=O)N2CCCC2)cc1 | · | · | 8% | 16 | ·
C=CS(=O)(=O)c1sc(Cl)c(N2CCOCC2)c1[N+](=O)[O-] | 7.1µM* | 7 | -11% | ? | 10µM*
Cc1nc2ccccc2n1/N=C/c1ccc([N+](=O)[O-])s1 | 6.3µM* | -5 | ? | -11 | -51%
O=C(NC(=S)Nc1ccccc1N1CCOCC1)c1ccc(-c2cc(Cl)ccc2Cl)o1 | 2.5µM* | 1 | -20% | -7 | 0.89µM*
Cc1cc(S(=O)(=O)Nc2nc(CN3CCOCC3)nc3sc4c(c23)CCC4)cc(C)c1C | · | · | 17% | 5 | ·
COc1ccc(/C=C/C(=O)Nc2ccc(-n3nncc3-c3ccccc3)cc2)cc1OC | -2% | 0 | 15µM* | -6 | ?
CCOC(=O)N1CCN(c2nc(C(F)(F)F)nc3c(C)cc(C)cc23)CC1 | 20µM* | -2 | · | · | ?
Cc1ccc(-n2[nH]c(C)c(/C=N/NC(=O)c3ccc([N+](=O)[O-])cc3)c2=O)c(C)c1 | 5µM* | 0 | ? | -11 | 1.8µM*
COc1ccccc1C(=O)COC(=O)CN1C(=O)NC2(CCCC2)C1=O | · | · | 1% | 6 | ·
O=C1C=C(Nc2ccccc2)c2ccccc2C1=O | ? | -49* | 9.2µM* | -3 | ?
COc1ccc(N/N=C(/N=Nc2nc(C)cc(=O)[nH]2)c2ccccc2)cc1 | 5µM* | -11 | ? | 5 | ?
COCCCNC(=O)c1cc(-c2cccnc2)nc2ccc(S(=O)(=O)N3CCCCCC3)cc12 | -2% | · | ? | 9 | -2%
CCOc1ccc(CC(=O)N2N=C(C)CC2(O)C(F)(F)F)cc1 (stereo unspecified) | 5µM* | 2 | 5% | -5 | 1.6µM*
O=[N+]([O-])c1ccc(Nc2nc(NC3CCCCC3)nc(N3CCCC3)n2)cc1 | ? | -4 | ? | 13 | 36%
CC(C)=CCC[C@](C)(O)C1CC[C@]2(C)[C@@H]1CC[C@@H]1[C@@]3(C)CCC(=O)C(C)(C)[C@@H]3CC[C@]12C (stereo partly specified) | 8% | 2 | · | · | -1%
O=C(CN1C(=O)NC2(CCCCCCC2)C1=O)Nc1ccc(Cl)cc1 | · | · | 3% | 10 | ·
SMILES | Gal4-VP16 FLuc | FBPA coupling cs | ELG1 repair inh | TSHR antag | RORgamma inh
COc1cc(/C=N/NC(N)=S)ccc1OCc1ccc(C)cc1 | 8.9µM* | 1 | ? | -2 | 7.1µM*
Cc1cc(C)cc(NC(=S)N2CCN(c3ccc(F)cc3)CC2)c1 | -25% | 1 | 9% | -3 | 7.1µM*
CC1CCN(S(=O)(=O)c2ccc(C(=O)Nc3nnc(C4=COCCO4)o3)cc2)CC1 | 1µM* | · | ? | -7 | 1.1µM*
O=C(NCCO)c1ccc2c3n(nc2c1)-c1ccccc1CO3 | ? | 7 | ? | 7 | 4.5µM*
O=C(C1CCC1)N1CCN(c2ccc(C(F)(F)F)cc2[N+](=O)[O-])CC1 | 4µM* | · | ? | 7 | 7.1µM*
C[C@H](NC(=O)c1nc[nH]c1C(=O)N[C@@H](Cc1ccccc1)C(=O)OC(C)(C)C)C(=O)OCc1ccccc1 | ? | -4 | 5% | -16 | 7.9µM*
CN1C(=O)CC(c2ccco2)Sc2ccccc21 (stereo unspecified) | 17% | 5 | ? | 11 | -32%
COc1ccc(C(O)c2nc3ccccc3n2C)cc1OC (stereo unspecified) | 6.3µM* | 0 | 9.2µM* | -15 | -35%
O=C(NCc1ccc2c(c1)OCO2)c1nc(S(=O)(=O)Cc2ccccc2F)ncc1Cl | 3.5µM* | 2 | -12% | -44 | 7.1µM*
COc1ccccc1CN1CC2(CCN(C(=O)c3cnccn3)CC2)C1 | 7% | 3 | · | · | -31%
CC(=O)Nc1ccc(C23CC4CC(CC(C4)C2)C3)cc1 | 17% | 3 | ? | 17 | 23%
O=C(COc1ccccc1Cl)Nc1cc(NC(=O)COc2ccccc2Cl)cc(C(=O)O)c1 | ? | 3 | ? | ? | ?
O=C(c1cnn2c(C(F)(F)F)cc(-c3ccccc3)nc12)N1CCCCC1c1cccnc1 (stereo unspecified) | -4%[10 µM] | -1 | ? | -4 | 12%
COc1ccc2nc(Nc3sc4c(c3C(N)=O)CCCC4)sc2c1 | 3.5µM* | 3 | ? | -1 | 1.4µM*
COc1ccc(C2=Nn3c(nnc3-c3ccccc3F)SC2)cc1OCC1CC1 | · | · | ? | 73 | ·
O=C(Nc1ccccc1N1CCOCC1)c1ccccc1NS(=O)(=O)c1ccc(F)cc1 | -3% | 4 | -6% | 0 | ?
CC(=O)c1cccc(NC(=O)c2sc3nc4n(c(=O)c3c2C)CCCC4)c1 | 2% | -2 | 0% | -132* | -27%
O=C(NC(=S)N1CCOCC1)C12CCC3CC(CC(C3)C1)C2 | 1.8µM* | -1 | 14% | 19 | 1.3µM*
C/C(=N\NC(=O)c1ccccc1O)C1C(=O)c2ccccc2C1=O | 3.2µM* | 2 | ? | -22 | 3.5µM*
Cc1cc(Cl)c(S(N)(=O)=O)cc1OCC(=O)NC1CCCCC1 | -4% | -1 | -14% | 12 | 24%
Cc1cc(C)n(-c2ccc(C(=O)OCC(=O)Nc3ccccc3F)cc2)n1 | · | · | 2% | -7 | ·
O=[N+]([O-])c1cccc(-c2ccc(/C=N/NC(=S)Nc3cccc(F)c3)o2)c1 | 7.1µM* | 0 | ? | -20 | 0.89µM*
O=C(NC1CCCCC1)C(Cc1ccccc1)NS(=O)(=O)c1cccs1 (stereo unspecified) | 3% | 3 | -12% | -7 | -9%
O=C(CSc1ccc2nnc(-c3ccncc3)n2n1)N1CCc2ccccc21 | 3% | 0 | 8% | -5 | 23%
COc1cc(OC)cc(C(=O)OCn2nnc3ccccc3c2=O)c1 | 7% | 4 | 5% | 8 | -13%
Oc1ccccc1C1CCCCC1c1ccccc1 (stereo unspecified) | -18% | -4 | 16% | 10 | 7%
Oc1ccccc1N=Nc1ccccc1O | -24% | -2 | ? | 22 | 1.4µM*

High-throughput results (PubChem)
